Test results from publication PMC4336329 (PLoS ONE, 2015).
About 2,200 (0.71%) of roughly 310,000 compounds showed an effect of 50% or more. Effects have a minus sign here. The sample as a whole holds a higher share of strong results than the screen did.

Target: human ether-à-go-go-related gene (hERG) potassium channel (human, UniProt Q12809)
Experiment: primary screen, population patch clamp on CHO cells stably expressing hERG; higher = less effect of the substance

Sequence of human ether-à-go-go-related gene (hERG) potassium channel (Q12809 whole entry, looked up): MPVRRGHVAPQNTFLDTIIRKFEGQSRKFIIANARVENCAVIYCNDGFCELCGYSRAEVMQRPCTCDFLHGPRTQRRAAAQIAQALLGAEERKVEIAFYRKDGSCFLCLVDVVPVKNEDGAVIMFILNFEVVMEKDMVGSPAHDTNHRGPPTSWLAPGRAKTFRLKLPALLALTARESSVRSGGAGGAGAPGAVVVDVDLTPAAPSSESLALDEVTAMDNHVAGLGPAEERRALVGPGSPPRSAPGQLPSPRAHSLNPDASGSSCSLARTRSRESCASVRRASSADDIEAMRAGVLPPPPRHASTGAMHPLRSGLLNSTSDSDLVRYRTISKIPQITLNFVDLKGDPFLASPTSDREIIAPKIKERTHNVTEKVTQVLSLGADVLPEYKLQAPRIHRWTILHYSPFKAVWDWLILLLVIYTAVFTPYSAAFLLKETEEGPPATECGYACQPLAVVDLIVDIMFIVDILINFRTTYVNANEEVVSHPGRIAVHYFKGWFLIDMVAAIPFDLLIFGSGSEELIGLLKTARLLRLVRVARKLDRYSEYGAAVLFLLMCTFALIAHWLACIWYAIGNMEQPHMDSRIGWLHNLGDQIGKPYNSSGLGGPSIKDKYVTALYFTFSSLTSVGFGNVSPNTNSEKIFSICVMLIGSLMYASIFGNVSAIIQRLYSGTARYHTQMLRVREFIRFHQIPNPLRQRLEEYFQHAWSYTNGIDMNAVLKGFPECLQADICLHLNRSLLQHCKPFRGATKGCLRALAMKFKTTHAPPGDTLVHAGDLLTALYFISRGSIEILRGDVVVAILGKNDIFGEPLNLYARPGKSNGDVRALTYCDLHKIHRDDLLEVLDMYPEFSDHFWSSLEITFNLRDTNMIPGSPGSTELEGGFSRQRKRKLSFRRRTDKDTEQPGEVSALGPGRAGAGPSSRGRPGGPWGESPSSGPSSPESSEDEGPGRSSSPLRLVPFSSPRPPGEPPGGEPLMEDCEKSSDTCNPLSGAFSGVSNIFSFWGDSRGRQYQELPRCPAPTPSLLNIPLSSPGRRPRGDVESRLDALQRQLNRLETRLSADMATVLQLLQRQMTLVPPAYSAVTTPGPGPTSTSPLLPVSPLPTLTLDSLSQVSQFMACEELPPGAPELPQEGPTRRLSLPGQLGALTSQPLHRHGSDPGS

| SMILES | hERG current change (%, negative = inhibition) at 1uM |
| --- | --- |
| O=C(O)C1CC=CCC1C(=O)N1CCCC1 (stereo not drawn) | -1.33% |
| O=C(Nc1ccccc1)C1CCCN1/C=C/C(=O)C(F)(F)F (stereo not drawn) | 2.92% |
| Cc1ccc(-n2ncc3c2CC(C)(C)CC3NC(=O)c2ccncc2)cc1 (stereo not drawn) | -48.8% |
| COc1ccc(C(=O)N/C(=C\c2ccccc2)C(=O)NCCCn2ccnc2)cc1 | -18.2% |
| O=C(/C=C/c1ccc(F)cc1)NCCCN1CCN(CCCNC(=O)/C=C/c2ccc(F)cc2)CC1 | -72.5% |
| Cc1oc(-c2ccc(Cl)cc2)nc1CN1CCC(C(=O)N2CCN(Cc3ccccc3)CC2)CC1 | -48.1% |
| Cc1ccccc1C(=O)Nc1ccccc1C(=O)N1CCC(C)CC1 | 11.7% |
| CCc1cccc(NC(=O)C2CCCN(S(=O)(=O)c3ccc4[nH]c(=O)ccc4c3)C2)c1 (stereo not drawn) | -0.861% |
| Cc1ccccc1N(CC(=O)NCc1ccc2c(c1)OCO2)C(=O)CCC(=O)Nc1ccccn1 | 6.43% |
| Cc1ccc(S(=O)(=O)c2cc3c(=O)n4ccccc4nc3n(C3CCCC3)c2=N)cc1 | 3.8% |
| Oc1ccccc1N1CCN(Cc2ncc(-c3ccccc3)o2)CC1 | 7% |
| CCCCCn1c(N2CCC(Cc3ccccc3)CC2)nc2c1c(=O)[nH]c(=O)n2C | 11.2% |
| CCCCN(CC)C(=O)Cc1ccccc1OC | 18% |
| CN(C)CCCNCC(=O)Nc1ccc(Cl)cc1C(=O)c1ccccc1.O=C(O)C(=O)O | -21.2% |
| Cn1c(=O)c(Nc2ccc(Cl)cc2)c2c3c(cccc31)C(=O)c1ccccc1-2 | 14.9% |
| Cl.c1ccc2c(Nc3ccc4c(c3)OCCO4)c3c(nc2c1)CCC3 | -13.9% |
| CC1(C)C(=O)C2(CCCCC2)C(=O)OC1C(=O)c1ccccc1 (stereo not drawn) | 6.81% |
| Cc1ccc(C(=O)N/C(=C\c2ccc(-c3ccc(Br)cc3)o2)C(=O)NCCCN(C)C)cc1 | -84.2% |
| COC(=O)c1cccc(OCC(O)Cn2ccnc2)c1 (stereo not drawn) | 0.869% |
| Cc1nc2cc3nc(C)sc3cc2s1 | 3.19% |
| COc1cc(OC)cc(C(=O)N2CCN(Cc3ccccc3Br)CC2)c1 | 9.25% |

| SMILES | hERG current change (%, negative = inhibition) at 1uM |
| --- | --- |
| Cc1nnc2ccc(-c3cccc(NC(=O)c4ccc(Br)o4)c3)nn12 | -52.2% |
| COC(=O)C(C)Sc1nc2c(c(=O)[nH]c(=O)n2C)n1CCCc1ccccc1 (stereo not drawn) | -70.1% |
| Cc1ccccc1CC1(CO)CCCN(C(=O)c2ccccc2N(C)C)C1 (stereo not drawn) | 10.9% |
| Cc1cccc(N2CCN(C(=O)c3ccc4nc(N5CCCCC5)sc4c3)CC2)c1C | 8.76% |
| Cc1cc(OCC(=O)N2CCC(C(=O)O)(c3ccccc3)CC2)c2c(C)c(C)c(=O)oc2c1 | 4.94% |
| OCC1(CCc2ccccc2)CCCN(C/C=C/c2ccccc2)C1 (stereo not drawn) | -53.6% |
| Cc1cccn2c(=O)c3cc(C(=O)NC4CCCC4)c(=N)n(CC4CCCO4)c3nc12 (stereo not drawn) | -80.2% |
| COc1ccccc1NC(CC(=O)c1ccccc1)C(=O)OCC(=O)c1ccc(F)cc1 (stereo not drawn) | -11.1% |
| CCCNc1c(NS(=O)(=O)c2ccc(C)c(C)c2)c(=O)oc2ccccc12 | -6.38% |
| O=C(NC1CCCN(C2Cc3ccccc3C2)C1)c1ccc(F)cc1Cl (stereo not drawn) | -72.9% |
| CCOc1cccc2sc(N(CCCN(C)C)C(=O)c3ccc(C(=O)c4ccccc4)cc3)nc12.Cl | -29.5% |
| O=[N+]([O-])c1ccc(N2CCN(CC3CCCCC3)CC2)cc1 | -23% |
| CC(OC(=O)c1ccco1)C(=O)Nc1ccc(Cl)cn1 (stereo not drawn) | 5.93% |
| c1ccc(CSc2ccc3nnc(-c4ccccn4)n3n2)cc1 | -26.6% |
| CS(=O)(=O)N(CC(=O)N1CCc2ccccc2C1)c1ccc(Br)cc1 | 13.4% |
| CCOC(=O)c1[nH]c2ccc(Br)cc2c1NC(=O)CCN1CCC(C)CC1 | -36.9% |
| Fc1cccc(CN2CCN(Cc3nc(CCc4ccccc4)no3)CC2)c1 | 3.49% |
| CC1CCCCC1NC(=O)CCn1c(=O)sc2ccccc21 (stereo not drawn) | 18% |
| Cc1ccc(C)c(N2CCN(C(=O)C3CCCN(S(=O)(=O)c4c(C)[nH]c(=O)[nH]c4=O)C3)CC2)c1 (stereo not drawn) | 9.86% |
| Cc1cc(NCc2ccco2)nc(N2CCC(C(=O)NC3CCCCC3)CC2)n1 | -63.6% |
| Brc1ccc(C=Nc2ccc3c(c2)OCCOCCOCCO3)s1 | -58.3% |

| SMILES | hERG current change (%, negative = inhibition) at 1uM |
| --- | --- |
| CCN(CC)CCSc1nnc2c3ccccc3n(CCc3ccccc3)c2n1 | -18.1% |
| COC(=O)c1ccc(/C=N/OCC(=O)NCc2ccc(F)cc2)cc1 | 3.32% |
| CC(C)c1ccc(CNc2ccc([N+](=O)[O-])cn2)cc1 | 9.11% |
| Cl.OC(COc1ccccc1)CN1CCC(Cc2ccccc2)CC1 (stereo not drawn) | -78% |
| COc1ccc(C[C@H]2CN3C(=NC[C@H]3C)N2CCNC(=O)c2ccc(C)c(Br)c2)cc1 | -70.9% |
| O=C(NCc1ccco1)c1n[nH]c(=O)c2ccccc12 | 11.8% |
| COc1ccc(-c2[nH]ncc2CN2CCN(c3ccccn3)CC2)c(OC)c1 | 2.51% |
| C[C@](N)(CCP(=O)(O)O)C(=O)O.Cl | -5.32% |
| Cc1[nH][nH]c(=O)c1C=NCc1cccnc1 | 14.3% |
| Cc1ccc(C(=O)NC2CCN(C(=O)Nc3ccc(F)cc3)CC2)cc1 | 8.68% |
| COc1ccc(-n2c(Cc3cccn3C)nnc2SCC(=O)Nc2cccc(NC(C)=O)c2)cc1 | 3.64% |
| CC(COc1ccccc1)N1CCC(CO)(CCc2ccccc2)CC1 (stereo not drawn) | -84.8% |
| NC(=O)CSc1nc2ccccc2c(=O)n1Cc1ccco1 | -15.1% |
| Cn1cc(CN2CCC(C(=O)Nc3cccc(-c4cccc(F)c4)c3)CC2)cn1 | -37.9% |
| CCCN1CCN(CCCNC(=O)c2cc3c(s2)-c2c(C)cccc2OC3)CC1 | -67.5% |
| O=C(c1ccco1)N1CCN(c2ccnc3cc(Cl)ccc23)CC1 | -63.6% |
| COc1ccc(CC(=O)Nc2cc(S(=O)(=O)N3CCCCC3)ccc2N2CCN(C)CC2)cc1 | -7.26% |
| Cc1ccc(/C=N/Nc2nnc(Cl)c3ccccc23)cc1 | -1.46% |
| Cc1cc(Br)c2nc3c(c(C(=O)O)c2c1)CCCCC3 | 7.18% |
| COCc1ccc(C(=O)N(C)CC2CCCN(CCc3ccc(Cl)cc3)C2)o1 (stereo not drawn) | -65.1% |
| CC(=O)Nc1ccc(S(=O)(=O)NC2(C(F)(F)F)NC(=O)N(c3ccccc3F)C2=O)cc1 (stereo not drawn) | 19.3% |

| SMILES | hERG current change (%, negative = inhibition) at 1uM |
| --- | --- |
| COc1ccccc1-c1noc(CSc2nc(C)cc(=O)[nH]2)n1 | 19.4% |
| COC(=O)COC(=O)c1ccc(O)cc1 | -12.9% |
| CS(=O)(=O)N1CCN(c2ccnc3cc(Cl)ccc23)CC1 | -81.3% |
| N#Cc1cccc(NC(=O)c2ccc(S(=O)(=O)N3CCOCC3)cc2)c1 | 0.709% |
| O=[N+]([O-])c1ccc(N2CCN(c3cccc(Cl)c3)CC2)cn1 | -59.8% |
| O=C(O)CCN1C(=O)c2ccccc2C1=O | 19.2% |
| O=C(NC1CC2CCCC(C1)N2Cc1ccccc1)c1cccc(Cl)c1 (stereo not drawn) | -12.1% |
| CCn1ccnc1CN1CCC(CO)(CCOc2ccccc2)CC1 | 13.1% |
| COC(=O)CNS(=O)(=O)c1ccc(C)cc1 | 11.1% |
| Cc1cc(=O)n2nc(N3CCC(C(=O)NCC(C)c4ccccc4)CC3)sc2n1 (stereo not drawn) | 11.7% |
| Cc1cc(C)c(-c2cc(C(F)(F)F)no2)c(=O)[nH]1 | 12.2% |
| CNC(=S)N1CCN(c2ccc([N+](=O)[O-])cc2)CC1 | -40.5% |
| Cc1cc(C)cc(NC(=O)CCNS(=O)(=O)c2ccc3c(c2)oc(=O)n3C)c1 | 9.33% |
| Cc1ccc(S(=O)(=O)Nc2cccc(C(=O)NCC3(N4CCCCC4)CCCCC3)c2)cc1F | -76.4% |
| CC(=O)c1ccc(NC(=S)N2CCN(c3cccc(Cl)c3)CC2)cc1 | 12.6% |
| CCOC(=O)c1ccc(NC(=O)c2nc[nH]c2C(=O)NCCCNC(=O)c2[nH]cnc2C(=O)Nc2ccc(C(=O)OCC)cc2)cc1 | 13.8% |
| O=C(Cn1nnc(-c2ccccc2-n2cnnn2)n1)c1ccccc1 | 5.12% |
| O=C(NCCc1nc2ccccc2[nH]1)/C(=C/c1ccc2c(c1)OCO2)NC(=O)c1ccc(Cl)cc1Cl | -73.9% |
| Cc1c(CCOC(=O)CC23CC4CC(CC(C)(C4)C2)C3)sc[n+]1CC(=O)c1ccccc1.[Br-] | -5.09% |
| O=C(Nc1ccccc1SCC1CSc2nc3ccccc3c(=O)n21)c1ccccc1 (stereo not drawn) | -24.7% |
| CCn1c(=O)c(C(=O)CN2CCOCC2)c(N)n(Cc2ccccc2)c1=O | -0.674% |
